Whole data set: some 18,000 sequences, median “log2 normalized intensity” near 0.36, cut for the highest 2% near 7.3. What follows is part of a selection rich in the highest values, with near analogues and random picks from the rest.

This experiment has as its target T1, HNF4alpha8 (COS-7 nuclear extract) (Homo sapiens, UniProt P41235-5 1-452).
T1 sequence: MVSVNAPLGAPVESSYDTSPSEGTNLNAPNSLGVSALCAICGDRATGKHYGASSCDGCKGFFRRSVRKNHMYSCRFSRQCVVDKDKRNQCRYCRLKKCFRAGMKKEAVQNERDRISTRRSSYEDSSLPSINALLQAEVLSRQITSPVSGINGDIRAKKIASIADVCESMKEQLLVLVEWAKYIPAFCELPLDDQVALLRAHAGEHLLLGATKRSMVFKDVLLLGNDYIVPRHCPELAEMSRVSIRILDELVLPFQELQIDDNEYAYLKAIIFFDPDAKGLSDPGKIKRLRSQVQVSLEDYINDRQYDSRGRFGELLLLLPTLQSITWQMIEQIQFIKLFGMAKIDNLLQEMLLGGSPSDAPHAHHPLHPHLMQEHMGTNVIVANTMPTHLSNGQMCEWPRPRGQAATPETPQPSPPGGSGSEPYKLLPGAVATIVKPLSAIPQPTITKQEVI
Kind of experiment: protein-binding microarray; COS-7 nuclear extract on double-stranded Agilent 4x180k PBM; binding buffer, salt, pH and temperature not given in the material; high values mean tight binding. Conditions: chain copies: 2; label: 3' end of strand 1 on the slide; dsDNA, one strand shown. Put shortly: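 Using CaPO4, COS-7 cells were transiently transfected with a human HNF4α isoform expression vector, and their nuclear extracts were applied to a custom Agilent SurePrint G3 4x180k double-stranded oligonucleotide array (~60 nt; ~44,000 test sequences in quadruplicate). Bound HNF4α was imaged at 2-µm resolution with an Agilent G2565CA scanner. Agilent software supplied the background-corrected, normalized gProcessedSignal that serves as the binding signal.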
“TTTGATGGACATTGCTGGTGGTGGTAGATCGCCTAGGGAGATTAGAGTATCGGTCGA”: the binding signal is 1.45 log2 normalized intensity.
Next, “GAAGGAGAGTGACCTCTGCTTGAAGGCATTGCCTAGGGAGATTAGAGTATCGGTCGA”: 1.78 log2 normalized intensity; “AGTCTCAAAGGTCAGATGACAGAATTGGTCGCCTAGGGAGATTAGAGTATCGGTCGA”: 4.15 log2 normalized intensity; “AGGTGACCTTTGCTCCGGTTCCCAATAAGTGCCTAGGGAGATTAGAGTATCGGTCGA”: 5.71 log2 normalized intensity.
Next, “GTGCTCCTCCCCATCTCAGCCTCTCAGGTCGCCTAGGGAGATTAGAGTATCGGTCGA”: 1.84 log2 normalized intensity; “TCCTGCCTTGGAGAAGTGAACTTTGCCCTCGCCTAGGGAGATTAGAGTATCGGTCGA”: 10.7 log2 normalized intensity; “TAGGCATGCAAACTTTGTTTAATGATTGCAGCCTAGGGAGATTAGAGTATCGGTCGA”: 0.0707 log2 normalized intensity.
As for “TTACCATATTTACTTATGGTTTGACCCTGCGCCTAGGGAGATTAGAGTATCGGTCGA”, the figure is 5.23 log2 normalized intensity; as for “TGTGGGTTCAAATCCATTCAGCAGCGTGTAGCCTAGGGAGATTAGAGTATCGGTCGA”, -0.128 log2 normalized intensity; as for “CCTGACCTGCCCTTTGTCCCTCCTGCTAGTGCCTAGGGAGATTAGAGTATCGGTCGA”, 3.93 log2 normalized intensity.
“ACCACTTTGAAATAGTGACCTCTGCTGGCCGCCTAGGGAGATTAGAGTATCGGTCGA”: the binding signal was 3.43 log2 normalized intensity.
Next, “TTCAGGCAGGAATGCTGAACAATTGATTTAGCCTAGGGAGATTAGAGTATCGGTCGA”: -0.858 log2 normalized intensity; “CAGCTGTTATCTCTTTTGTGATAGAATGAAGCCTAGGGAGATTAGAGTATCGGTCGA”: 1.89 log2 normalized intensity.
Next, “TTAGGGGTTAGGGTTAGGGTTAGGGTTACGGCCTAGGGAGATTAGAGTATCGGTCGA”: 1.17 log2 normalized intensity; “CCTTTTTTGAAGGTTAAAGTCCATTTTTGAGCCTAGGGAGATTAGAGTATCGGTCGA”: 7.52 log2 normalized intensity; “TGTGATGTGAAGAGTGTGGACTTTCACCTCGCCTAGGGAGATTAGAGTATCGGTCGA”: 8.92 log2 normalized intensity.
As for “ACCAACCTGTCCAAAGGTCATCTGTCACTCGCCTAGGGAGATTAGAGTATCGGTCGA”, the figure is 6.36 log2 normalized intensity; as for “AGTGGTTTAAAAACTTATCTTGTGACCTTTGCCTAGGGAGATTAGAGTATCGGTCGA”, 7.47 log2 normalized intensity.
As for “AAAGTTTCCTCTCCTGCCCTACTCCCTTAAGCCTAGGGAGATTAGAGTATCGGTCGA”, the binding signal amounted to 2.63 log2 normalized intensity.
Next, “AGCAATACATTGAACTTTGAACACCTCTTCGCCTAGGGAGATTAGAGTATCGGTCGA”: 6.54 log2 normalized intensity; “AATGTCTGGAAGTTCTTCCTTAAGTCTAACGCCTAGGGAGATTAGAGTATCGGTCGA”: 0.865 log2 normalized intensity; “TTCCTGCATTAACATCAACATGGACTTTGAGCCTAGGGAGATTAGAGTATCGGTCGA”: 9.28 log2 normalized intensity.
Next, “CTGACCTCTTTTGGATTTTTCCATATCTGTGCCTAGGGAGATTAGAGTATCGGTCGA”: 1.57 log2 normalized intensity.
On to “GGAAAGAACAGGTCAAAGGTCAGTTTCTTTGCCTAGGGAGATTAGAGTATCGGTCGA”, for which the binding signal came out at 7.69 log2 normalized intensity.
On to “GACTTTGGTTGGATTTCTTGGCTTCTCTTGGCCTAGGGAGATTAGAGTATCGGTCGA”, for which the binding signal was 0.989 log2 normalized intensity.
As for “CCCCAAAAACTTGGACTCTATAGCCTATGCGCCTAGGGAGATTAGAGTATCGGTCGA”, the figure is 2.66 log2 normalized intensity.
Next, “CGCATCTGAAGATAAGAGAAGTTGCTCTTTGCCTAGGGAGATTAGAGTATCGGTCGA”: 2.63 log2 normalized intensity; “CCTAGCCCCACCAAACTGACAGGTTAGACTGCCTAGGGAGATTAGAGTATCGGTCGA”: 2.33 log2 normalized intensity; “AGGTCGCAAGCACTGGCTCTGGGGTCAAAGGCCTAGGGAGATTAGAGTATCGGTCGA”: 4.08 log2 normalized intensity.
As to “TCTTAACATCAGAAGTTGGACTTTGTACATGCCTAGGGAGATTAGAGTATCGGTCGA”, the binding signal amounted to 9.76 log2 normalized intensity.
Next, “CTATGTCAGGCCATTTCACCTTTGCCCTGTGCCTAGGGAGATTAGAGTATCGGTCGA”: 7.53 log2 normalized intensity; “AGTCCAAAGGTCTGAGAACCAAGAGAGCCAGCCTAGGGAGATTAGAGTATCGGTCGA”: 1.62 log2 normalized intensity; “TGTCTTCTGACCTTTGGCAATATCTCCCAGGCCTAGGGAGATTAGAGTATCGGTCGA”: 3.96 log2 normalized intensity.
As for “AGGAGGAGGTTCCTGGAACTCTGACCTTTGGCCTAGGGAGATTAGAGTATCGGTCGA”, the figure is 6.98 log2 normalized intensity; as for “CTCATTCCTATTCGGTGCTGACCTTTGTTCGCCTAGGGAGATTAGAGTATCGGTCGA”, 8.62 log2 normalized intensity; as for “GTGAGTGGACTTTGGTCCTGGTCAGACTTGGCCTAGGGAGATTAGAGTATCGGTCGA”, 6.78 log2 normalized intensity.
Take “AAACAATGACCTCTGCACCCTTCCCTGAGTGCCTAGGGAGATTAGAGTATCGGTCGA”: the binding signal was 4.47 log2 normalized intensity.
Next, “CCTTGGATCTCCTGCACCTGAACTTTGCTCGCCTAGGGAGATTAGAGTATCGGTCGA”: 6.94 log2 normalized intensity; “ATAGACTGTCCCTCAGTGTGGGACTTTGGTGCCTAGGGAGATTAGAGTATCGGTCGA”: 3.52 log2 normalized intensity; “TCCTGAGTGATTGTAGTGTCATTGTTATTTGCCTAGGGAGATTAGAGTATCGGTCGA”: 1.98 log2 normalized intensity.
In the case of “CTAAGAGATTTGAATATGTACATGGACTTTGCCTAGGGAGATTAGAGTATCGGTCGA”, the binding signal worked out at 6.92 log2 normalized intensity.
Consider “ACTGCCCGCTGGCCTCCCCATCCTCATGACGCCTAGGGAGATTAGAGTATCGGTCGA”, for which the binding signal was found to be 2.93 log2 normalized intensity.
As for “CCTGCCTCTCCTCTGAGCTTCATCCTGACCGCCTAGGGAGATTAGAGTATCGGTCGA”, the figure is 1.7 log2 normalized intensity.

The values above are taken from publication PMC10726135, “HNF4α isoforms regulate the circadian balance between carbohydrate and lipid metabolism in the liver”.
